Test results reported in PubChem BioAssay.
Potency and affinity values are given separately. The source made the active and inactive calls.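 The calls were made as follows, unless noted: active = a fitted half-maximal concentration no higher than twice the top valid tested dose, with signal falling as cells die; inconclusive = flat curve between -70% and -30%, or poor fit; inactive = the rest, including signal rising instead of falling.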

Experiments:
[1] = C. neoformans lysis by adenylate kinase leakage – AK release luminescence, cherry-picks, dose response (AID 687000;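 active = fitted dose curve reaches 40% lysis signal rise at or below the highest valid concentration tested for that sample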;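 also: luminescent detection of adenylate kinase leaking from lysed yeast; 0% = median neutral control signal and 100% = double that signal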); conditions: 4 h, 100% = twice the neutral-control signal; series mostly up to 15 µM
[2] = viability loss in HepG2 hepatoma cells – cell-based, cherry-picks, set 2, cytotoxicity control, dose response (AID 687002;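 active = a dose-response fit showing signal loss, with half-maximal concentration no higher than twice the top tested dose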); conditions: ATP luminescence (CellTiter-Glo), 48 h; series mostly up to 26 µM
[3] = viability loss in HeLa cells – cell-based, ATP luminescence, cherry-pick samples, cytotoxicity control, dose response (AID 687004); conditions: ATP luminescence (CellTiter-Glo), 48 h; series mostly up to 26 µM;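 also: 0% = neutral control median and -100% = staurosporine 10 µM control median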

Measured: activity change, negative = cytotoxicity

CCNC(=O)CN(c1ccc(Cl)cc1)S(=O)(=O)c1ccccc1
inactive: [1] | [2] | [3]

C[C@H](NC(=O)C[C@@H]1C=C[C@H](NC(=O)CN2CCOCC2)[C@H](CO)O1)c1ccccc1
inactive: [1] | [2] | [3]

Cc1ccc(C(=O)n2nnc3ccccc32)cc1[N+](=O)[O-]
inactive: [1] | [2] | [3]

Cc1ccccc1S(=O)(=O)N[C@@H]1CC[C@H](CCNS(=O)(=O)c2cccc(F)c2)O[C@H]1CO
inactive: [1] | [2] | [3]

Cc1ccc(N2C(=O)CC(N3CCN(c4ccc(F)cc4)CC3)C2=O)c(C)c1 (stereo not drawn)
inactive: [1] | [2] | [3]

O=C(Nc1ccc2ncccc2c1)c1ccccc1
inactive: [1] | [2] | [3]

O=C(c1ccco1)N1N=C(c2cccs2)CC1c1cc([N+](=O)[O-])ccc1O (stereo not drawn)
inactive: [1] | [2] | [3]

Cc1ccc(-n2ncc3c(SCC(=O)NNC(=O)C(C)C)ncnc32)cc1
inactive: [1] | [2] | [3]

CNC(=O)CN(c1ccccc1)S(=O)(=O)c1ccc(F)cc1
inactive: [1] | [2] | [3]

COc1ccc(CN(C)C[C@@H]2Oc3ccc(NC(=O)C4CC4)cc3C(=O)N([C@@H](C)CO)C[C@H]2C)cc1
inactive: [1] | [2] | [3]

Cc1ccccc1-n1ncc2c(SCC(=O)N3c4ccccc4CC3C)ncnc21 (stereo not drawn)
inactive: [1] | [2] | [3]

O=c1nc(-c2ccccc2)c2ccccc2[nH]1
inactive: [1] | [2] | [3]

O=C(NC[C@@H]1[C@@H](c2ccccc2)[C@H](CO)N1C(=O)C1CCC1)NC1CCCC1
inactive: [1] | [2] | [3]

Cc1ccc(NC(=O)C2CCC(=O)N2)cc1C (stereo not drawn)
inactive: [1] | [2] | [3]

CCN(CC)CC(=O)N(CC(=O)Nc1c(C)cc(C)cc1C)C1CCCCC1
inactive: [1] | [2] | [3]

CCN(CC)C(=O)CSc1ncnc2c1cnn2-c1ccccc1
inactive: [1] | [2] | [3]

CCCNC(=O)C[C@H]1CC[C@H]2[C@@H](COC[C@@H](O)CN2S(=O)(=O)c2ccc(Oc3ccccc3)cc2)O1
inactive: [1] | [2] | [3]

CC(C)C(=O)N1CCC1(C)C(=O)Nc1ccccc1C(C)(C)C (stereo not drawn)
inactive: [1] | [2] | [3]

Cc1ccc(S(=O)(=O)N[C@H]2CC[C@H](CC(=O)NCc3ccccc3F)O[C@H]2CO)cc1
inactive: [1] | [2] | [3]

CC(C)(C)SCCNC(=O)CN(c1ccccc1)S(=O)(=O)c1ccccc1
inactive: [1] | [2] | [3]

O=C(CN1CCOCC1)N[C@@H]1CC[C@@H](CCNC(=O)C2CCC2)O[C@@H]1CO
inactive: [1] | [2] | [3]

COCC#Cc1cnc2c(c1)C(=O)N([C@@H](C)CO)C[C@H](C)[C@H](CN(C)C(=O)Nc1ccc(OC)cc1)O2
inactive: [1] | [2] | [3]

Cc1cccc(C)c1NC(=O)C1(NC(=O)C2CCC(=O)N2)CCCCC1 (stereo not drawn)
inactive: [1] | [2] | [3]

COC(=O)C1=C(C)N(Cc2ccccc2)C(=O)N[C@H]1c1cccc(F)c1
inactive: [1] | [2] | [3]

Cc1ccc(OCC(=O)NC(C)c2ccccc2)cc1C (stereo not drawn)
inactive: [1] | [2] | [3]

C[C@@H]1CN([C@@H](C)CO)C(=O)c2cc(-c3cncnc3)cnc2O[C@H]1CN(C)C(=O)CN1CCOCC1
inactive: [1] | [2] | [3]

Fc1ccccc1CNC(=S)NCc1ccc(Cl)cc1
inactive: [1] | [2] | [3]

CCC(=O)Nc1ccc2c(c1)OC[C@H](C)N(C(=O)c1ccc(F)cc1)C[C@@H](C)[C@@H](OC)CN(C)C2=O
inactive: [1] | [2] | [3]

Cc1ccc(N(C(=O)C2CCC(=O)N2)C2(C(=O)NC3CCCC3)CCCCC2)cc1 (stereo not drawn)
inactive: [1] | [2] | [3]

CCOC(=O)CNC(=O)CSc1ncnc2c1cnn2-c1ccc(C)cc1
inactive: [1] | [2] | [3]

CC(C)NC(=O)N(C)C[C@@H]1Oc2c(NC(=O)C3CCCCC3)cccc2C(=O)N([C@@H](C)CO)C[C@@H]1C
inactive: [1] | [2] 11.5% [at 6 µM] | [3]

Cc1ccc(NC(=S)NCc2ccc(Cl)cc2)c(OC(F)F)c1
inactive: [1] | [2] | [3]

Cc1cccc(C)c1NC(=O)CN(C)C(=O)CC1CC2CCC1C2 (stereo not drawn)
inactive: [1] | [2] | [3]

O=C(COc1ccc2c(c1)CCC2)NCc1ccccc1
inactive: [1] | [2] | [3]

COc1cc(NC(=O)CN2CCN(S(=O)(=O)c3ccc(C(C)C)cc3)CC2)cc(OC)c1
inactive: [1] | [2] | [3]

CCNC(=O)CN(c1ccc(C)cc1)S(=O)(=O)c1ccc(SC)cc1
inactive: [1] | [2] | [3]

COCC#Cc1ccc2c(c1)O[C@H](CN(C)S(=O)(=O)c1ccc(OC)cc1)[C@H](C)CN([C@H](C)CO)S2(=O)=O
inactive: [1] | [2] | [3]

Cc1cc(C)c(NC(=O)CN(C2CCCCC2)C2CCCCC2)c(C)c1
inactive: [1] | [2] | [3]

COc1ccc(C#Cc2ccc3c(c2)O[C@H](CN(C)C(C)=O)[C@@H](C)CN([C@@H](C)CO)S3(=O)=O)cc1
inactive: [1] | [2] | [3]

CC=Cc1ccc2n(c1=O)C[C@@H]1[C@@H](CO)[C@H](C(=O)NCc3ccc4c(c3)OCO4)[C@H]2N1C(=O)C1CC1 (mixture of isomers)
inactive: [1] | [2] | [3]

CC(C)NC(=O)N(C)C[C@H]1Oc2c(NS(=O)(=O)c3ccc(Cl)cc3)cccc2C(=O)N([C@@H](C)CO)C[C@@H]1C
inactive: [1] | [2] | [3]

O=C(COc1ccccc1)NCc1ccccc1
inactive: [1] | [2] | [3]

CCCC[C@@H]1CNC(=S)N1CCc1cccc(F)c1
inactive: [1] | [2] | [3]

CN1c2ccc(Br)cc2[C@@H]2[C@@H](CCN2C(=O)Cc2cccnc2)[C@@H]1CO
inactive: [1] | [2] | [3]

COc1ccccc1NC(=O)c1cn(C)c(=O)c2cc(OC)c(OC)cc12
inactive: [1] | [2] | [3]

CO[C@@H]1CN(C)C(=O)c2cc(NC(=O)C3CCOCC3)ccc2OC[C@H](C)NC[C@@H]1C
inactive: [1] | [2] | [3]

C[C@H](CO)N1C[C@H](C)[C@H](CN(C)CC2CCCCC2)Oc2c(NS(C)(=O)=O)cccc2C1=O
inactive: [1] | [2] | [3]

C[C@H](NC(=O)C[C@H]1CC[C@@H](NC(=O)Cc2ccccn2)[C@@H](CO)O1)c1ccccc1
inactive: [1] | [2] | [3]

COc1ccc(NC(=O)CSc2ncnc3c2cnn3CCc2ccccc2)cc1
inactive: [1] | [2] | [3]

Cc1ccccc1-n1ncc2c(SCC(=O)NCc3cccs3)ncnc21
inactive: [1] | [2] | [3]

CCOC(=O)CSc1ncnc2c1cnn2-c1ccc(Cl)cc1
inactive: [1] | [2] | [3]

O=C(c1ccco1)N1N=C(c2cccs2)CC1c1ccc(F)cc1 (stereo not drawn)
inactive: [1] | [2] | [3]

COc1cccc(S(=O)(=O)Nc2ccc3c(c2)[C@H]2C[C@@H](CC(=O)NC4CCCCC4)O[C@@H](CO)[C@H]2O3)c1
inactive: [1] | [2] | [3]

Fc1ccc(CNC(=S)NCc2cccc(Cl)c2)cc1
inactive: [1] | [2] | [3]

O=C(CN(c1ccccc1)S(=O)(=O)c1ccc(F)cc1)NC1CCCCCC1
inactive: [1] | [2] | [3]

Cc1cccc(C)c1NC(=O)C1CCCCN1C (stereo not drawn)
inactive: [1] | [2] | [3]

O=C(NC(=S)Nc1ccccc1N1CCOCC1)c1ccc([N+](=O)[O-])cc1
inactive: [1] | [2] | [3]

Fc1cccc(CCN2C(=S)NC[C@@H]2Cc2ccccc2)c1
inactive: [1] | [2] | [3]

Cc1noc(C)c1S(=O)(=O)Nc1ccc2c(c1)C(=O)N([C@@H](C)CO)C[C@@H](C)[C@H](CN(C)Cc1ccc3c(c1)OCO3)OCCCC[C@H](C)O2
inactive: [1] | [2] | [3]

O=C(CSc1nc(CCC2CCCC2)nc2ccccc12)NCc1ccc2c(c1)OCO2
inactive: [1] | [2] | [3]

Cc1ccc(NC(=O)C(=O)NCCCN2CCCC2=O)c(C)c1
inactive: [1] | [2] | [3]
